Data on 38 compounds can be found in the supplement of paper PMC10811239.

The test system of one test is LEGO organoid PT (PTEN-/-; TP53-/-). The experiment in a line: bioluminescence (viable cell) signal fold change after vs before treatment, normalised to DMSO (ratio); higher = more tumour cell growth / less inhibition. The following applies: 10 µM; treatment time 6 days. As for the experimental part:
(§1)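 Luc2-labelled iPSC-derived glioblastoma-like organoids (LEGOs, genotypes PT = PTEN-/-;TP53-/-, PTCC = plus CDKN2A/B-/-, PTN = plus NF1-/-) were treated with 10 uM drug for 6 days (applied every other day) at 37 C. Bioluminescence imaging was done before treatment and 2 days after the last dose. BLI signals were normalised to the DMSO control on the same day and then to the pre-treatment signal (N=3).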
As for `O=C([O-])Cc1ccccc1Nc1c(Cl)cccc1Cl.[Na+]` [Diclofenac sodium], the bioluminescence was found to be 0.777.
On to `O=C(CCCCCCC(=O)Nc1ccccc1)NO` [Vorinostat], for which the bioluminescence amounted to 1.13.
Still for that read-out and setting: the result for `CCN(CC)CC#CCOC(=O)C(O)(c1ccccc1)C1CCCCC1` (stereo not drawn) [Oxybutynin] reads 0.449.
The same measure, in the same setting: in the case of `Nc1cccc2c1CN(C1CCC(=O)NC1=O)C2=O` (stereo not drawn) [Lenalidomide] it was 2.02; in that of `Cl.NCC(=O)CCC(=O)O` [5-Aminolevulinic acid hydrochloride], 1.09; in that of `O=C(O)c1cc(/N=N/c2ccc(S(=O)(=O)Nc3ccccn3)cc2)ccc1O` [Sulfasalazine], 0.941.
For the compound `CCCN(CCC)S(=O)(=O)c1ccc(C(=O)O)cc1` [Probenecid], the bioluminescence was 3.62.
For the compound `CNC(=O)c1cc(Oc2ccc(NC(=O)Nc3ccc(Cl)c(C(F)(F)F)c3)cc2)ccn1` [Sorafenib], the bioluminescence turned out to be 0.335.
The same measure, in the same setting: the result for `CO[C@H]1/C=C/O[C@@]2(C)Oc3c(C)c(O)c4c(O)c(c(/C=N/N5CCN(C)CC5)c(O)c4c3C2=O)NC(=O)/C(C)=C\C=C\[C@H](C)[C@H](O)[C@@H](C)[C@@H](O)[C@@H](C)[C@H](OC(C)=O)[C@@H]1C` [Rifampicin] reads 3.6; that for `O=C1CCC(N2C(=O)c3ccccc3C2=O)C(=O)N1` (stereo not drawn) [Thalidomide], 3.97.
Still for that read-out and setting: the result for `CC(=O)Oc1ccccc1C(=O)O` [Aspirin] reads 0.997.
For `O=C1NC(=O)C(c2ccccc2)(c2ccccc2)N1` [Phenytoin], the bioluminescence came to 0.795.
As for `CC(=O)Nc1nnc(S(N)(=O)=O)s1` [Acetazolamide], the bioluminescence stood at 1.6.
On the same count and under the same terms, the result for `CN[C@H](CC(C)C)C(=O)N[C@H]1C(=O)N[C@@H](CC(N)=O)C(=O)N[C@H]2C(=O)N[C@H]3C(=O)N[C@H](C(=O)N[C@H](C(=O)O)c4cc(O)cc(O)c4-c4cc3ccc4O)[C@H](O)c3ccc(c(Cl)c3)Oc3cc2cc(c3O[C@@H]2O[C@H](CO)[C@@H](O)[C@H](O)[C@H]2O[C@H]2C[C@](C)(N)[C@H](O)[C@H](C)O2)Oc2ccc(cc2Cl)[C@H]1O` [Vancomycin] reads 1.48; that for `C[C@@H]1O[C@@H]1P(=O)(O)O.NC(CO)(CO)CO` [Fosfomycin Tromethamine], 0.757.

Another test deals with LEGO organoid PTCC (PTEN-/-; TP53-/-; CDKN2A-/-; CDKN2B-/-). The test is described as above. The following applies: 10 µM; treatment time 6 days. As for the experimental part:
as §1
Consider `C[C@@H]1O[C@]2(CS1)CN1CCC2CC1.C[C@@H]1O[C@]2(CS1)CN1CCC2CC1.Cl.Cl.O` [Cevimeline hydrochloride hemihydrate], for which the bioluminescence turned out to be 1.04.
Still for that read-out and setting: in the case of `NCC[C@H](O)C(=O)N[C@@H]1C[C@H](N)[C@@H](O[C@H]2O[C@H](CN)[C@@H](O)[C@H](O)[C@H]2O)[C@H](O)[C@H]1O[C@H]1O[C@H](CO)[C@@H](O)[C@H](N)[C@H]1O.O=S(=O)(O)O.O=S(=O)(O)O` [Amikacin disulfate] it was 1.21; in that of `CCc1cc(/C(C)=N/OCc2ccc(C3CCCCC3)c(C(F)(F)F)c2)ccc1CN1CC(C(=O)O)C1` [Siponimod], 2.91.
Same read-out and setting: the result for `COC(c1ccccc1)(c1ccccc1)[C@H](Oc1nc(C)cc(C)n1)C(=O)O` [Ambrisentan] reads 1.39.
As to `OC[C@H]1O[C@@H](n2cnc3c2NC=NC[C@H]3O)C[C@@H]1O` [Pentostatin], the bioluminescence turned out to be 0.797.
As to `CCOc1nc2cccc(C(=O)O)c2n1Cc1ccc(-c2ccccc2-c2nn[nH]n2)cc1` [Candesartan], the bioluminescence stood at 1.68.
Regarding `Cc1ccnc2c1NC(=O)c1cccnc1N2C1CC1` [Nevirapine], the bioluminescence was determined as 0.901.
Still for that read-out and setting: in the case of `Nc1nc2ccc(OC(F)(F)F)cc2s1` [Riluzole] it was 1.26; in that of `CS(=O)(=O)c1cccc(C[C@H](NC(=O)c2c(Cl)cc3c(c2Cl)CCN(C(=O)c2ccc4ccoc4c2)C3)C(=O)O)c1` [Lifitegrast], 1.08.
On the same count and under the same terms, in the case of `CN(CCOc1ccc(CC2SC(=O)NC2=O)cc1)c1ccccn1` (stereo not drawn) [Rosiglitazone] it was 1.87.
As for `Cc1cccc(N(C)C(=S)Oc2ccc3ccccc3c2)c1` [Tolnaftate], the bioluminescence came out at 0.931.
As to `COc1cc2c(Nc3ccc(Br)cc3F)ncnc2cc1OCC1CCN(C)CC1` [Vandetanib], the bioluminescence worked out at 0.918.
On to `CC1COc2c(N3CCN(C)CC3)c(F)cc3c(=O)c(C(=O)O)cn1c23` (stereo not drawn) [Ofloxacin], for which the bioluminescence was found to be 2.88.
In the case of `CCc1cc(C(N)=S)ccn1` [Ethinamide], the bioluminescence is 0.707.
As to `CN(C)C(=N)NC(=N)N.Cl` [Metformin hydrochloride], the bioluminescence is 1.27.
On the same count and under the same terms, in the case of `CCCN(CCC)CCc1cccc2c1CC(=O)N2.Cl` [Ropinirole hydrochloride] it was 1.02; in that of `CCC(C)(C)C(=O)O[C@H]1C[C@@H](C)C=C2C=C[C@H](C)[C@H](CC[C@@H]3C[C@@H](O)CC(=O)O3)[C@H]21` [Simvastatin], 1.71.
Same read-out and setting: in the case of `N=C(N)NCCCC[C@@H]1NC(=O)CCSSC[C@@H](C(N)=O)NC(=O)[C@@H]2CCCN2C(=O)[C@H](Cc2c[nH]c3ccccc23)NC(=O)[C@H](CC(=O)O)NC(=O)CNC1=O` [Eptifibatide] it was 0.768; in that of `N[C@H](C(=O)O)[C@H](O)c1ccc(O)c(O)c1` [Droxidopa], 2.59.
The same measure, in the same setting: the result for `Nc1nc(NC2CC2)c2ncn([C@H]3C=C[C@@H](CO)C3)c2n1` [Abacavir] reads 1.46; that for `CC(=O)N[C@@H](CS)C(=O)O` [Acetylcysteine], 1.21; that for `CN(C)CCCN1c2ccccc2CCc2ccccc21.Cl` [Imipramine hydrochloride], 0.82.
In the case of `CCc1c(C)[nH]c2c1C(=O)C(CN1CCOCC1)CC2.Cl` (stereo not drawn) [Molindone hydrochloride], the bioluminescence came to 1.39.
Same read-out and setting: the result for `O=C([O-])Cc1ccccc1Nc1c(Cl)cccc1Cl.[Na+]` [Diclofenac sodium] reads 1.05; that for `O=C(CCCCCCC(=O)Nc1ccccc1)NO` [Vorinostat], 0.409; that for `CCN(CC)CC#CCOC(=O)C(O)(c1ccccc1)C1CCCCC1` (stereo not drawn) [Oxybutynin], 0.776.
As to `Nc1cccc2c1CN(C1CCC(=O)NC1=O)C2=O` (stereo not drawn) [Lenalidomide], the bioluminescence turned out to be 4.82.
For the compound `Cl.NCC(=O)CCC(=O)O` [5-Aminolevulinic acid hydrochloride], the bioluminescence worked out at 2.27.
Regarding `O=C(O)c1cc(/N=N/c2ccc(S(=O)(=O)Nc3ccccn3)cc2)ccc1O` [Sulfasalazine], the bioluminescence is 1.43.
The same measure, in the same setting: in the case of `CCCN(CCC)S(=O)(=O)c1ccc(C(=O)O)cc1` [Probenecid] it was 1.41.
Same read-out and setting: the result for `CNC(=O)c1cc(Oc2ccc(NC(=O)Nc3ccc(Cl)c(C(F)(F)F)c3)cc2)ccn1` [Sorafenib] reads 0.105; that for `CO[C@H]1/C=C/O[C@@]2(C)Oc3c(C)c(O)c4c(O)c(c(/C=N/N5CCN(C)CC5)c(O)c4c3C2=O)NC(=O)/C(C)=C\C=C\[C@H](C)[C@H](O)[C@@H](C)[C@@H](O)[C@@H](C)[C@H](OC(C)=O)[C@@H]1C` [Rifampicin], 0.603.
Consider `O=C1CCC(N2C(=O)c3ccccc3C2=O)C(=O)N1` (stereo not drawn) [Thalidomide], for which the bioluminescence stood at 0.79.
The same measure, in the same setting: in the case of `CC(=O)Oc1ccccc1C(=O)O` [Aspirin] it was 0.785; in that of `O=C1NC(=O)C(c2ccccc2)(c2ccccc2)N1` [Phenytoin], 0.982; in that of `CC(=O)Nc1nnc(S(N)(=O)=O)s1` [Acetazolamide], 1.7.
On the same count and under the same terms, the result for `CN[C@H](CC(C)C)C(=O)N[C@H]1C(=O)N[C@@H](CC(N)=O)C(=O)N[C@H]2C(=O)N[C@H]3C(=O)N[C@H](C(=O)N[C@H](C(=O)O)c4cc(O)cc(O)c4-c4cc3ccc4O)[C@H](O)c3ccc(c(Cl)c3)Oc3cc2cc(c3O[C@@H]2O[C@H](CO)[C@@H](O)[C@H](O)[C@H]2O[C@H]2C[C@](C)(N)[C@H](O)[C@H](C)O2)Oc2ccc(cc2Cl)[C@H]1O` [Vancomycin] reads 0.957.
On the same count and under the same terms, in the case of `C[C@@H]1O[C@@H]1P(=O)(O)O.NC(CO)(CO)CO` [Fosfomycin Tromethamine] it was 1.69.
